Most compounds without a hit are left out; they make up all but 7.3% or so of the library.
SMN2 splice up = increases expression of the SMN2 splice variant | HEK293 SMN2-luciferase splicing reporter, luminescence, 30-36 h | Potency, µM (doses to about 46.1 µM), inactives show top-dose activity change, positive = activation, usual class: activators | 2.8% of 210,000 active; also: % of control where 0% means no effect; nearly all actives have a fitted effect of over 55% in size
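HEK293 cells carry an SMN2 minigene-luciferase reporter in which exon 7 inclusion puts luciferase in frame. Cells were seeded at 2000 cells/well, attached for 10-12 hours, then exposed to compounds for 30-36 hours at 37C before ONE-Glo luminescence.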
NPC1 promoter act = NPC1 promoter activation. AID 485313. 2.4% of 320,000 active. Potency, µM (titrated, usually from 9.22 µM), inactives show at the highest dose activation, usual class: activators. Huh7 NPC1 promoter luciferase reporter, 24 h; also: % of control where 0% means no effect; nearly all actives have a fitted effect of over 60% in size
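Quantitative HTS used a cell-based reporter: Huh7 cells stably bearing the NPC1 promoter upstream of luciferase were treated with compounds for 24 h, and promoter activation was read as luminescence.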
FLuc counter = inhibits or activates purified firefly luciferase, miR-21 counter-screen; Potency, µM (titrated, usually from 57.5 µM), for the others: top-dose activity change, negative = inhibition, hits mostly inhibitors; purified FLuc, Km substrates, luminescence inhibition; 6.9% of 360,000 active; P08659;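 also: plate controls were vehicle for no effect and reference inhibitor for full effect; nearly all actives have a fitted effect of over 55% in size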
Target sequence (P08659 whole entry, looked up): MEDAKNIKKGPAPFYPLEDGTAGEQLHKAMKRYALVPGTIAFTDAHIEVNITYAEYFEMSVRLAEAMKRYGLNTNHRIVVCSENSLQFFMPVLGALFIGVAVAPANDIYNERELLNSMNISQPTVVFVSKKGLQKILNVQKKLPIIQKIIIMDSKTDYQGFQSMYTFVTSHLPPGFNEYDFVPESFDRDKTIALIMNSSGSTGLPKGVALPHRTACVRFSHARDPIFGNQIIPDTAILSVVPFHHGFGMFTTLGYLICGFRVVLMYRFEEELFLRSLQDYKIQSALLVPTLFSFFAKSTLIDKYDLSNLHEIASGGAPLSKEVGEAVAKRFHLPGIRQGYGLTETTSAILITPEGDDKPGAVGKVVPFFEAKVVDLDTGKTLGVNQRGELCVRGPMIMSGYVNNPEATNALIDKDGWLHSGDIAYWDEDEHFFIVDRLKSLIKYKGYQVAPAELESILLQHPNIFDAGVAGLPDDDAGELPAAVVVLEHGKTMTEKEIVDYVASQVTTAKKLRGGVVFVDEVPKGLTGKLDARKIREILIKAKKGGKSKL
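Biochemical qHTS of compounds, final roughly 60 µM downward over six points, against 10 nM purified firefly luciferase using Km concentrations of substrates (10 uM D-luciferin, 10 uM ATP) in Tris acetate pH 7.5 buffer; luminescence output.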
Rab9 promoter act = activates the Rab9 promoter. Huh7 Rab9 promoter-luciferase reporter, luminescence, 24 h. Potency, µM (series often up to 9.22 µM), for the others: at the top dose activation, negative = inhibition, hits mostly activators. 2.8% of 320,000 active; also: % of control where 0% means no effect; nearly all actives have a fitted effect of over 60% in size
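Cells were plated at 1500 per well in reduced-serum medium with 10% FBS and left 2 h. Compound in DMSO was then added for 24 h at 37 °C. Reporter signal was read by luminescence after 10 min with luciferase detection reagent.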
Luc counter = blocks Kinase-Glo luciferase, a counter-screen artifact | AID 1379 | Potency, µM (highest dose often 38.3 µM), inactives show at the highest dose activity change, negative = inhibition, usual class: inhibitors | Kinase-Glo luciferase, ATP luminescence, 8 min | Q27757 | 0.28% of 200,000 active; also: % is scaled to controls: 0 for no effect and ±100 for the full control effect; nearly all actives have a fitted effect of over 60% in size
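Inhibition of Kinase-Glo luciferase light generation was assessed at 10 uM ATP in pH 7.2 imidazole buffer, with luminescence measured after eight minutes at ambient temperature.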
Active calls of the source: *; ? = inconclusive; · = not tested or not shown; [ ] = dose if it differs, or a comment. Calls follow the shape of the dose curve; as a rule, active = well fitted curve in the direction sought with a large enough effect; inconclusive = small, poorly fitted or top-dose-only effect, or another doubt; inactive = no such curve, though single readings can be large; an effect the other way counts as inactive or inconclusive. Potency is read from the fitted curve at half-maximal effect.

SMILES	SMN2 splice up	NPC1 promoter act	FLuc counter	Rab9 promoter act	Luc counter
Cc1cccc(-c2nc(SCC(=O)NCC3CCCO3)c3c(=O)n(C)c(=O)n(C)c3n2)c1 (stereo not given)	·	·	0.5%	·	·
Cc1ccc(OCCCCn2c(CO)nc3ccccc32)cc1	-33.9%	-3.6%	-9.3%	-12.0%	2.1%
Cc1c(C(=O)NCc2ccccc2Cl)sc2nc[nH]c(=O)c12	·	·	-2.1%	·	·
O=C(CSc1nc(-c2ccccc2)nc2ccccc12)Nc1cccc(C(=O)O)c1	8.2%	-4.3%	19µM*	1.6%	2.4%
Cn1nccc1C(=O)N/N=C/c1c(O)ccc2ccccc12	·	-29.3%	?	-42.3%	·
Cn1c(=N)n(CC(=O)c2ccc(F)cc2)c2ccccc21	·	?	1.35µM*	0.891µM*	·
O=C(COc1ccc(Cl)cc1)OCc1cc(=O)n2nc(-c3cccs3)sc2n1	·	·	0.9%	·	·
Cc1cccc(N2CCN(C(c3ccccc3)c3nnc(-c4ccccc4Cl)o3)CC2)c1C (stereo not given)	2.2%	·	?	·	·
CC1CCCCC12NC(=O)N(CC(=O)c1ccc3c(c1)OCO3)C2=O (stereo not given)	·	10.6%	-15.0%	6.4%	·
Cc1ccc(Cl)c(NC(=O)Nc2csc3c2CCCC3)c1	7.9%	·	?	·	·
COC(=O)c1cccc(NC(=O)c2ccccc2)c1	·	23.6%	?	?	·
O=C(Oc1ccc2c(c1)OCO2)c1cc2c(s1)CCC2	14.5%	13.3%	3.79µM*	-7.4%	-15.2%
Cc1cccc(-n2ncc3c(N4CCN(c5ccccc5)CC4)ncnc32)c1	·	·	-2.2%	·	·
c1ccc2c(c1)CCc1c-2nc2ccccc2c1N1CCOCC1	·	-3.1%	-10.3%	-13.0%	·
CC(=O)c1sc(NC(=O)c2cccc(N3C(=O)CCC3=O)c2)nc1-c1ccccc1	·	-1.6%	?	-1.5%	·
CC(=O)[C@H]1[C@H](C#N)CC2C3CC=C4C[C@@H](O)CCC4(C)C3CCC21C (stereo not given in full)	·	·	·	·	-2.0%[39.9 µM]
COc1ccc2c(c1)c1c(c(=O)n(-c3cccc(Cl)c3)c(=O)n1C)n2C	·	·	6.2%	·	·
O=[N+]([O-])c1ccc(Nc2nc3ccccc3s2)cc1	-7.3%[9.22 µM]	·	·	·	0.9%[7.66 µM]
Cc1ccc(NC(=O)c2ccccc2OCC(=O)Nc2ccccc2F)cc1S(=O)(=O)N(C)C	·	8.0%	7.57µM*	19.2%	·
Cc1ccc2nc(-c3ccccc3)cn2c1	0.501µM*	0.112µM*	0.12µM*	?	8.91µM*
Cc1ccc(OC(=O)c2ccc(S(=O)(=O)N(C)C)cc2)c(-n2nc3ccccc3n2)c1	?	3.98µM*	?	1.41µM*	-5.4%
N#CC(C#N)=C1C=CC=CN1/C(=C\c1ccccc1)C(=O)c1cccs1	8.0%	-2.8%	19µM*	1.2%	-0.6%
S=C(Nc1ccccc1)Nc1ccc(Cl)cc1Cl	25.6%	3.16µM*	26.9µM*	?	1.2%
O=C(Nc1ccc2ccccc2c1)c1onc2c1CCCC2	8.91µM*	0.398µM*	0.953µM*	0.562µM*	-8.5%
CC(=O)Nc1ccc(NC(=O)c2cc(=O)c3cc(C)c(C)cc3o2)cc1	·	-1.2%	2.69µM*	3.0%	·
SMILES	SMN2 splice up	NPC1 promoter act	FLuc counter	Rab9 promoter act	Luc counter
O=C(O/N=C1/CCCc2occc21)c1ccccc1	-6.9%	-4.6%	2.13µM*	0.0%	?
O=C(Cc1nc2ccccc2s1)c1ccc(O)cc1O	?	3.16µM*	?	3.16µM*	0.3%
COc1ccc2c(N)c(C(=O)NN)[nH]c2c1	·	-1.6%	16.9µM*	-2.6%	·
O=C(Nc1nc2ccccc2s1)c1ccc([N+](=O)[O-])o1	·	?	6.75µM*	?	·
CCc1ccc(-n2nc3cc(C)c(N)cc3n2)cc1	·	0.316µM*	0.19µM*	0.126µM*	·
Cn1c2ccccc2c(=O)c2cc(C#CC3(O)CCCCC3)ccc21	·	?	0.0757µM*	?	·
NC(=O)c1c(NC(=O)c2ccco2)sc2c1CCC2	12.6µM*	3.55µM*	9.53µM*	2µM*	-10.5%
NC(=S)N/N=C/c1cn(-c2ccccc2)nc1-c1cccnc1	·	15.1%	6.01µM*	11.8%	·
CCOCCc1nnc(NC(=O)c2cc(OC)c(OC)c(OC)c2)s1	15.8µM*	-1.3%	0.5%	1.8%	0.5%
CCOc1ccc(NC(=O)Nc2cccnc2)cc1	·	?	7.57µM*	3.55µM*	·
O=[N+]([O-])c1ccc(/C=N/NC(=S)Nc2ccccc2F)o1	5.2%	0.5%	?	-1.1%	-0.1%
COc1ccc(OCc2cccc(C(=O)O)c2)cc1	0.0398µM*	0.0006µM*	0.0301µM*	1µM*	?
Cc1cc(NCCCn2ccnc2)n2nc(-c3ccc(Cl)cc3)cc2n1	2.9%	?	?	21.1%	-2.2%
CCOC(=O)CNC(=O)O[C@@H]1C(=O)c2cc(Br)ccc2O[C@H]1c1cccc(OC)c1	20.1%	·	·	·	-1.9%
C[C@@H]1CC2C3CCC4=CC(=O)C=CC4(C)[C@@]3(F)[C@@H](O)CC2(C)[C@@]1(O)C(=O)CO (stereo not given in full)	·	·	·	·	4.2%[39.9 µM]
O=C(c1cc(-c2ccccc2)on1)N1CCCC1	11.2µM*	0.794µM*	9.53µM*	0.891µM*	-7.3%
CC(=O)c1ccc(S(=O)(=O)Nc2cccc(-c3ccc4nncn4n3)c2)cc1	21.6%	-3.2%	6.6%	3.4%	6.7%
COc1ccc2c(c1)Cc1cc(N=[N+]([O-])c3ccc4c(c3)Cc3cc(OC)ccc3-4)ccc1-2	1.5%[9.22 µM]	·	·	·	-1.0%[7.66 µM]
CCc1ccccc1NC(=O)CC1NCCNC1=O (stereo not given)	1.8%	·	-2.3%	·	·
COCCNC(=O)/C(C#N)=C/c1cc(C)n(C2CCCCC2)c1C	6.31µM*	1.78µM*	3.01µM*	0.794µM*	-2.3%
Cc1cc(NC(=O)c2ccc3c(c2)OCCO3)no1	3.55µM*	?	1.2µM*	0.447µM*	-13.9%
COc1cc(NC(=O)c2cnc(N)o2)cc(C(=O)Nc2cccc(C(F)(F)F)c2)c1	·	-2.8%	21.3µM*	-5.8%	·
CCC(=O)Nc1sc(C(=O)Nc2ccccc2F)c(C)c1C(=O)OC	·	0.2%	7.57µM*	-0.1%	-3.0%
Cc1nc(COc2ccccc2Cl)sc1-c1ccnc(N)n1	·	1.7%	10.7µM*	15.6%	·
CCc1ccc(NC(=O)CCC(=O)Nc2nnc(C(F)(F)F)s2)cc1	·	20.6%	26.9µM*	0.4%	·
CCCCc1ccc(Nc2ncccc2C#N)cc1	?	?	9.53µM*	2.82µM*	?
COc1ccc(-c2cn3nc(N4CCCC(C(=O)Nc5ccc(C)c(C)c5)C4)sc3n2)cc1 (stereo not given)	·	·	-16.7%	·	·
O=C(COC(=O)c1n[nH]c(=O)c2ccccc12)c1ccc(Br)cc1	·	-2.1%	?	-5.7%	-3.4%
COc1ccc(C(=O)c2sc(Nc3ccc(NC(C)=O)cc3)nc2C)cc1	·	-2.1%	?	-8.0%	·

Screening data deposited in PubChem by National Center for Advancing Translational Sciences (NCATS).
